Data: PubChem BioAssay AID540257 (Southern Research Specialized Biocontainment Screening …, 2011)
Screen size: about 1,800 compounds; about 15 (0.8%) were called active. No rule for the calls is given here. These entries were drawn from the full list. Potency and affinity values are given separately.

Experiment: antiviral activity against H1N1 influenza, dose response, cell-based, strain KY136 (AID 540257)
Conditions: H1N1 KY136 influenza antiviral cell assay, % inhibition; series mostly up to 40 µM; inhibition: at the top concentration

| Structure (SMILES) | inhibition |
| --- | --- |
| c1ccc(-c2cn(C[C@H]3CC[C@@H]([C@@H]4CC[C@H](Cn5cc(-c6ccccn6)nn5)O4)O3)nn2)nc1 | 1.01% (inactive) |
| Cc1nnc2sc(SCC(=O)Nc3ccc(Cl)cc3)nn2c1=O | -2.9% (inactive) |
| CC(=O)N/C(=C/c1ccc(OC(F)F)cc1)C(=O)O | 1.56% (inactive) |
| Cc1[nH]c(=O)[nH]c1C(=O)CCCCC(=O)O | 1.82% (inactive) |
| COc1ccc(C2Nc3ccccc3C(=O)N2c2ccccc2)cc1CSc1ccccn1 (configuration not stated) | 1.38% (inactive) |
| Cc1ccc(C(=O)Nc2ccccc2C(=O)NCC2CCCO2)cc1 (configuration not stated) | -1.35% (inactive) |
| CCOc1cccc(-c2c(C(=O)N/N=C(\C)c3ccccn3)nnn2-c2nonc2N)c1 | -13.8% (inactive) |
| O=C1NCCCC1C(=O)N/N=C/c1cc([N+](=O)[O-])ccc1O (configuration not stated) | -13% (inactive) |
| C/C(=N\NC(=O)c1cccc(Br)c1)c1ccccn1 | -1.04% (inactive) |
| COc1ccc(NC(=O)CSc2nc3ccccc3nc2N2CCCC2)c(OC)c1 | 0.12% (inactive) |
| COCc1cc(C)n(CC(=O)Nc2cccc(C)c2)c(=O)c1C#N | -0.15% (inactive) |
| COc1ccc(/C=C/C(=O)NCCn2c(C)cc3ccccc32)cc1OC | 0.58% (inactive) |
| CCN1C(=O)/C(=C2\SC(=S)N(CCCOC)C2=O)c2ccccc21 | 2.51% (inactive) |
| O=c1c2ccccc2ncn1C1CCCCC1 | -6.06% (inactive) |
| CCOC(=O)C1CCN(C(c2cccc(OC)c2)c2sc3nc(C)nn3c2O)CC1 (configuration not stated) | 4.95% (inactive) |
| COc1ccccc1/C=N/NC(=O)c1[nH]c(C)c(C(=O)N/N=C/c2ccccc2OC)c1C | 0.28% (inactive) |
| CCCCN1C2=C(C(=O)CC(C)(C)C2)C(c2ccccc2)C2=C1c1ccccc1C2=O (configuration not stated) | 0.91% (inactive) |
| C(=N\c1c(-c2ccccc2)nc2n1CCS2)/c1ccccc1 | 1.65% (inactive) |
| CN(C)c1ccc(/C=C/C=C2/C(=O)NC(=O)N(c3ccccc3)C2=O)cc1 | -1.39% (inactive) |
| CC(=O)Oc1ccc(C(=O)Nc2ccccc2C(=O)NCC(C)C)cc1 | -6.06% (inactive) |
| CC(=O)Nc1cccc(NC(=O)CSc2ccc(-c3ccccn3)nn2)c1 | -3.76% (inactive) |
| COc1ccc(N2CCN(CCCNC(=O)c3cc4sccc4n3C)CC2)cc1 | 1.28% (inactive) |

| Structure (SMILES) | inhibition |
| --- | --- |
| Clc1ccc(-c2cnnc(-c3ccccn3)n2)cc1 | -2.12% (inactive) |
| O=[N+]([O-])c1ccc2c(c1Nc1ccccc1)=NC1(CCCCC1)N=2 | 7.35% (inactive) |
| C=CCn1c(=NC(=O)C2CCCCC2)sc2cc(NC(C)=O)ccc21 | -2.32% (inactive) |
| CCc1ccccc1NC(=S)N(CCN(C)C)C(C)c1ccccn1 (configuration not stated) | 6.54% (inactive) |
| COc1cc(-c2nnc(NC(=O)CCS(=O)(=O)c3ccc(F)cc3)o2)cc(OC)c1OC | -0.81% (inactive) |
| CCOC(=O)c1ccc(N2C(=O)c3n[nH]c(C)c3C2c2ccccn2)cc1 (configuration not stated) | 5.65% (inactive) |
| Cc1cc2cc(CNC(=O)c3cccc([N+](=O)[O-])c3)ccc2n1C | 4.06% (inactive) |
| CC(C)Oc1ccccc1/C=N/Nc1ccccc1[N+](=O)[O-] | -1.97% (inactive) |
| CN1CCN(c2ccc([N+](=O)[O-])cc2C(=O)c2ccccc2)CC1 | 0.19% (inactive) |
| Oc1ccc(/C=N/N(c2ccccc2)c2ccccc2)c(O)c1O | -0.92% (inactive) |
| C/C(CC(C)C)=N/Nc1ccc([N+](=O)[O-])cc1[N+](=O)[O-] | -6.42% (inactive) |
| Cc1cc(NC(=O)CSc2nnc(C)c(=O)[nH]2)no1 | 0.81% (inactive) |
| COc1cccc(C(=O)NC(C)C(c2cccs2)N2CCOCC2)c1 (configuration not stated) | 1.55% (inactive) |
| Cc1c2cc(O)c(=O)cc-2oc2cc(O)c(O)cc12 | -0.93% (inactive) |
| CCOc1ccc(N=Nc2c(=O)[nH]n3c(=O)c4c([nH]c23)CCCC4)cc1 | 1.63% (inactive) |
| O=c1oc2cc(Oc3ccc(C(F)(F)F)cc3[N+](=O)[O-])ccc2c2c1CCC2 | -3.03% (inactive) |
| CN1CCc2c(sc(NC(=O)Cc3ccccc3)c2C(N)=O)C1 | 5.22% (inactive) |
| CCOc1ccc(N2CSC3=C(C#N)C(c4ccco4)CC(=O)N3C2)cc1 (configuration not stated) | -0.3% (inactive) |
| CCCC(=O)NC(c1ccccc1)c1ccc2cccnc2c1O (configuration not stated) | -4.68% (inactive) |
| CN(C1=C(N2CCCCC2)C(=O)c2ccccc2C1=O)c1ccccc1 | -3.76% (inactive) |
| COc1cccc(/C=N/Nc2ccnc(=O)[nH]2)c1O | -1.51% (inactive) |
| COc1cccc(C(=O)Cn2c(N3CCOCC3)nc3c2c(=O)n(C)c(=O)n3C)c1 | 0.81% (inactive) |

| Structure (SMILES) | inhibition |
| --- | --- |
| COc1ccc(Nc2c([N+](=O)[O-])ccc3c2=NC2(CCCCC2)N=3)cc1 | 0.23% (inactive) |
| O=C(COC(=O)C1CC(=O)N(Cc2ccccc2)C1)c1ccc(Br)cc1 (configuration not stated) | 1.97% (inactive) |
| O=C1C(NS(=O)(=O)c2ccccc2)=C(N2CCN(c3ccc(F)cc3)CC2)C(=O)c2ccccc21 | -3.18% (inactive) |
| COc1cccc(NC(=O)CSc2nnc(CNC(=O)c3ccccc3)n2C)c1 | -0.92% (inactive) |
| CCn1c(CNC(=O)c2cccc(C)c2)nnc1SCC(=O)Nc1cccc(OC)c1 | -0.35% (inactive) |
| COc1ccccc1NS(=O)(=O)c1cccc(NC(=O)Cc2cccs2)c1 | 2.51% (inactive) |
| COc1cc2ccccc2cc1C(=O)Nc1nnc(-c2ccncc2)o1 | 0.18% (inactive) |
| Cc1cccc(NC(=O)NC(C)C(c2cccs2)N2CCOCC2)c1 (configuration not stated) | 4.01% (inactive) |
| COc1ccc(NC(=O)CC2C(=O)N(c3cccc(OC)c3)C(=O)N2Cc2ccco2)cc1 (configuration not stated) | -0.89% (inactive) |
| Cc1ccc(S(=O)(=O)C2(C(=O)Nc3cccc(F)c3)CC2)cc1 | 0.83% (inactive) |
| COC(=O)CSc1nnc(C)n1-c1cccc(C#N)c1 | 0% (inactive) |
| Cc1cc(C(F)F)nn1CC(=O)Nc1cc([N+](=O)[O-])ccc1F | 6.79% (inactive) |
| Cc1cc(N(C)C)ccc1N=Nc1ccc(N)cc1 | -4.32% (inactive) |
| CN1CCN(CCC(=O)N/N=C/c2cc([N+](=O)[O-])ccc2O)CC1 | -2.66% (inactive) |
| CCCCn1c(SCC(=O)N2CCCc3ccccc32)nc2c1c(=O)n(C)c(=O)n2C | -0.15% (inactive) |
| CC(=O)c1cccc(S(=O)(=O)Nc2cccc(S(=O)(=O)NC3=NCCC3)c2)c1 | 0.46% (inactive) |
| CC[n+]1c(/C=C/c2ccc(N(C)C)cc2)ccc2ccccc21 | -3.76% (inactive) |
| CCC(=O)NC(c1cccs1)c1cc([N+](=O)[O-])c2cccnc2c1O (configuration not stated) | -3.76% (inactive) |
| CCCCn1c(O)c(/C(CC)=N/N2CCCCC2c2cccnc2)c(=O)[nH]c1=S (configuration not stated) | 0.28% (inactive) |
| CCCCCCn1nc(C(=O)N(CC(C)C)c2c(N)n(CCCC)c(=O)[nH]c2=O)c2ccccc2c1=O | -11.6% (inactive) |
| COc1cccc(NC(=O)CSc2nc3c(oc4ccccc43)c(=O)[nH]2)c1 | 1.97% (inactive) |
| COc1cccc(/C=N/Nc2cc(N3CCOCC3)ncn2)c1O | -5.03% (inactive) |

| Structure (SMILES) | inhibition |
| --- | --- |
| CCc1c(C)nc(Nc2nc(C)c3cc(OC)ccc3n2)[nH]c1=O | 0.12% (inactive) |
| O=C(Nc1cc(Cl)ccc1N1CCOCC1)c1cnccn1 | 2.51% (inactive) |
| COc1ccc(Nc2ncccc2C(=O)Nc2ccccc2)cc1 | -5.03% (inactive) |
| COc1ccc(OC)c(-n2c(SCC(N)=O)nnc2-c2c[nH]c3ccccc23)c1 | 4.59% (inactive) |
| Cc1ccnc2nc(C(=O)Nc3nc(-c4ccccn4)cs3)nn12 | 3.18% (inactive) |
| O=C(CSc1nnc(CCCOc2ccc(Cl)cc2Cl)o1)Nc1ccc(C(=O)O)cc1 | -0.09% (inactive) |
| COc1ccc(NC(=O)CNS(=O)(=O)c2ccc(Cl)cc2)cc1OC | 1.52% (inactive) |
| CC1=[N+](C)c2c(ccc3cccnc23)C1(C)C | -1.21% (inactive) |
| CN(C)c1ccc(C=c2c3cc([N+](=O)[O-])ccc3n3c2cc(-c2ccccc2)[n+]3C)cc1 | -5.42% (inactive) |
| CC(c1cccs1)N(Cc1ccco1)C(=O)Nc1ccc(Cl)c(Cl)c1 (configuration not stated) | -7.16% (inactive) |
| Cc1c(NC(=S)N/N=C\c2ccccc2O)c(=O)n(-c2ccccc2)n1C | -1.97% (inactive) |
| O=C(CS(=O)(=O)c1cn(Cc2ccc(Cl)cc2)c2ccccc12)N1CCCCC1 | 1.62% (inactive) |
| COC1=C(Nc2ccc(OC)cc2)C(=O)c2ccccc2C1=O | -4.13% (inactive) |
| Cc1ccccc1NC(=O)CSc1nn2c(=O)c(C)nnc2s1 | -5.32% (inactive) |
| C(=N\Nc1nc2ccccc2[nH]1)/c1cccc2cccnc12 | -3.18% (inactive) |
| C[C@@H]1NC(=O)N[C@@H]1CCCCCC(=O)O | 0.46% (inactive) |
| C=CCC1c2cccc(C(=O)O)c2C(=O)N1c1ccc(F)cc1 (configuration not stated) | -0.92% (inactive) |
| Cc1cc(C)cc(NC2=C(N)C(=O)c3ccccc3C2=O)c1 | -0.3% (inactive) |
| CCc1ccc(NC(=O)N(CCN2CCOCC2)Cc2ccc3c(c2)CCCN3CC)cc1 | 1.01% (inactive) |
| CCCc1nc(SCc2cccnc2)c2c(=O)n(C)c(=O)n(C)c2n1 | 0.3% (inactive) |
| Cc1ccccc1NC(=S)N(CCN(C)C)C(C)c1ccccn1 (configuration not stated) | 8.04% (inactive) |
| Cc1ccc(S(=O)(=O)/N=C2\C=C(Nc3cccc(C(=O)O)c3)C(=O)c3ccccc32)cc1 | -0.83% (inactive) |

| Structure (SMILES) | inhibition |
| --- | --- |
| CCCN(CCC)CCCNC(=O)CCNS(=O)(=O)c1ccc(Br)cc1 | -1.67% (inactive) |
| O=C(NCc1cccs1)c1cnc2sccn2c1=O | 0.92% (inactive) |
| CN1CCc2c(sc(NC(=O)C3CCCCC3)c2C(N)=O)C1 | 2.08% (inactive) |
| COc1cc(N(C)C)ccc1C=c1c2ccccc2n2c1cc(-c1ccccc1)[n+]2C | -5.05% (inactive) |
| O=C(NCc1cccnc1)C1c2ccccc2C(=O)N1C1CCCCCCC1 (configuration not stated) | 0.93% (inactive) |
| CN(C)c1ccc(Cc2ccc(N(C)C)cc2)cc1 | -1.19% (inactive) |
| Nc1nc(-c2ccccn2)nc(N)c1Cc1c(F)cccc1Cl | -2.88% (inactive) |
| COC(=O)CNC(c1ccccc1)c1cc(C)ccc1NS(=O)(=O)c1ccc(C)cc1 (configuration not stated) | 20.3% (inactive) |
| CN(C)CCCNC(=S)NCC(c1ccc(Cl)cc1Cl)c1c[nH]c2ccccc12 (configuration not stated) | -16% (inactive) |
| O=C(Nc1nc2c(s1)CCCC2)c1ccc(Br)s1 | -2.12% (inactive) |
| Cc1cccc(N2CCN(C(=O)c3cc4ccccc4oc3=O)CC2)c1C | -3.85% (inactive) |
| COc1cc(N/N=C/c2ccccc2O)ncn1 | -1.49% (inactive) |
| CCOc1ccc(-c2nc(C#N)c(N3CCOCC3)o2)cc1 | 1.35% (inactive) |
| CCc1ccc(S(=O)(=O)/N=C2\C=C(Nc3ccc(O)cc3)C(=O)c3ccccc32)cc1 | -1.51% (inactive) |
| O=C(Nc1nc(-c2ccccc2)cs1)c1ccc(S(=O)(=O)N2CCc3ccccc32)cc1 | 0% (inactive) |
| c1ccc(-c2nc(-c3ccncc3)n[nH]2)nc1 | 0.76% (inactive) |
| Oc1cccc2ccc(Nc3ccccn3)nc12 | -14.1% (inactive) |
| O=C(N/N=C/c1ccccc1O)C1SCCCS1 | -12.7% (inactive) |
| CCCCOc1cccc(-c2nnc(NC(=O)CSc3ccc(C)cc3)s2)c1 | 0.19% (inactive) |
